High-throughput results from PubChem BioAssay.
NS1 inh – qHTS Assay for Inhibitors of Influenza NS1 Protein Function; Potency, µM (doses to about 46.1 µM), for inactives: at the highest dose activity, positive = more growth; hit rate 0.4% among 270,000; AID 2326, 2010; calls by dose curve; also: actives are rising curves; nearly all actives have a fitted effect of over 50% in size
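Growth recovery, yeast-based: influenza A NS1 expressed in S. cerevisiae causes slow growth, and suppressors are detected by OD600. The parent strain without NS1 is used as positive control.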
HCV inhibitor – qHTS Assay for Inhibitors of Hepatitis C Virus (HCV); Huh7.5.1 HCVcc-Cre infection, luciferase reporter, 44 h; Potency, µM (top dose mostly 41.8 µM), inactives show at the highest dose activity change, negative = inhibition, usual class: inhibitors; hit rate 3.4% among 340,000; AID 651820, 2012; also: % is scaled to controls: 0 for no effect and ±100 for the full control effect
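Cells (1,000/well) were plated 4 h before compound, then infected with HCVcc-Cre virus (~0.5 moi). After 44 h further culture, infection was read as luciferase luminescence following a 15 min substrate incubation at room temperature.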
AMA1-RON2 inh – qHTS for Inhibitors of AMA1-RON; Towards Development of Antimalarial Drug Lead: Primary Screen | Plasmodium falciparum AMA1 (3D7) - RON2 peptide interaction | AlphaScreen AMA1-biotinylated RON2 peptide binding | Potency, µM (titrated, usually from 58.2 µM), inactives show at the top dose activity change, negative = inhibition, usual class: inhibitors | hit rate 0.2% among 360,000 | AID 720542, 2013;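 also: 0% = vehicle wells and -100% = peptide control; nearly all actives have a fitted effect of over 45% in size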
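AMA1 (3D7) with his tag at 25 nM final met compounds first, then biotinylated RON2 peptide at 25 nM; detection used donor plus acceptor beads, 10 µg/mL apiece, read by AlphaScreen after 30 min at room temperature.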
Pf growth 48h – Primary qHTS for delayed death inhibitors of the malarial parasite plastid, 48 hour incubation; P. falciparum luciferase growth in erythrocytes, 48 h; hit rate 5.9% among 310,000; Potency, µM (doses to about 28.7 µM), without a hit: at the top dose activity change, negative = inhibition, actives largely listed as inhibitors; also: % is scaled to controls: 0 for no effect and ±100 for the full control effect
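Compounds are pin-transferred into medium, infected erythrocytes (2% hematocrit, 0.1% parasitemia final) are added, and plates sit one parasite generation at 37 C in 5% CO2. Detection reagent is then added and luminescence measured.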
Pf growth 96h – Primary qHTS for delayed death inhibitors of the malarial parasite plastid, 96 hour incubation | Potency, µM (highest dose often 28.7 µM), inactives show at the top dose activity change, negative = inhibition, most hits filed as inhibitors | P. falciparum luciferase reporter growth, 96 h | hit rate 6.9% among 320,000; also: % is scaled to controls: 0 for no effect and ±100 for the full control effect
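Luminescence readout: decreased luciferase signal marks inhibited growth of reporter-expressing P. falciparum in infected red cells (2% hematocrit, 0.05% parasitemia final), exposed to compound two generations (96 h, 37 C, 5% CO2).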
SARS PLP yeast – qHTS of Yeast-based Assay for SARS-CoV PLP | S. cerevisiae expressing SARS-CoV PLpro, growth rescue | Potency, µM (highest dose often 32.9 µM), without a hit: top-dose activity, positive = growth rescue, usual class: activators | hit rate 0.19% among 330,000 | AID 485353, 2010; calls by dose curve; also: 0% is about no effect; nearly all actives have a fitted effect of over 55% in size
* = called active by the depositor; ? = inconclusive; . = not tested or not shown; [ ] = dose if it differs, or a comment. A selection: hits, their analogues and other compounds. The true share with any hit is near 12%. Unless noted, calls follow the shape of the dose curve; as a rule, active = well fitted curve in the direction sought with a large enough effect; inconclusive = small, poorly fitted or top-dose-only effect, or another doubt; inactive = no such curve, though single readings can be large; an effect the other way counts as inactive or inconclusive. Potency is read from the fitted curve at half-maximal effect.

SMILES | NS1 inh | HCV inhibitor | AMA1-RON2 inh | Pf growth 48h | Pf growth 96h | SARS PLP yeast
Fc1ccc(-n2cc(CNCCc3cccnc3)c(-c3ccccc3Cl)n2)cc1 | 4% | -22% | -10% | ? | ? | -2%
CC(C)(C)NC(=O)c1ccc2nsnc2c1 | -12% | 0% | -12% | -12% | -8% | 1%
Cc1ccc(S(=O)(=O)/C(C#N)=C/c2c(N3CCOCC3)nc3c(C)cccn3c2=O)cc1 | 23% | 2% | -8% | 2.1µM* | -13% | -2%
CCOc1ccc(N=C2NC(=O)C(CC(=O)Nc3ccccc3)S2)cc1 (stereo not given) | . | -3% | 0% | 8.3µM* | 5% | 1%
Oc1ccc(Cl)cc1C=Nc1cnc2ccccc2c1 | 0% | . | . | . | . | .
Cc1[nH]nc(-c2ccc(O)cc2O)c1-c1ccc(Cl)cc1 | -25% | ? | 63% | 39% | 4% | -10%
Cn1nc(Oc2ncc(C(F)(F)F)cc2Cl)cc1C(F)(F)F | . | 11% | 15% | 307% | 26% | 1%
CN(C)c1ccc2c(c1)C(=NO)c1ccccc1-2 | . | ? | 25µM* | . | . | .
COc1cc(NC(=O)c2ccc3c(SCC(=O)O)c4c(nc3c2)CCCC4)cc(OC)c1OC | . | ? | 8% | 15% | ? | 2%
COc1ccccc1C1C2=C(N=C3SCC(=O)N31)c1ccccc1CC2 (stereo not given) | -11% | -2% | 5% | ? | ? | -5%
CCOC(=O)C(C)Sc1nc2c([nH]c3ccccc32)c(=O)n1C (stereo not given) | -5% | 10µM* | -10% | ? | 4% | 16%
O=C(Nc1cccnc1)c1ccc([N+](=O)[O-])s1 | . | ? | -4% | 5.2µM* | ? | -12%
FC(F)(F)c1cccc(Cn2nnnc2-c2ccc(Cl)cc2)c1 | -8% | -4% | 9% | ? | 8.3µM* | -21%
COc1ccc(N2CCN(C(=O)c3cc(=O)c4cc(C)c(C)cc4o3)CC2)cc1 | 7% | -8% | 41% | -18% | 38% | -2%
COc1ccc(CCNc2nc(=S)[nH]c3cc(OC)c(OC)cc23)cc1OC | . | ? | 101% | ? | ? | 2%
O=C(NC1CCSc2ccccc21)c1ccc(F)c(S(=O)(=O)N2CCOCC2)c1 (stereo not given) | 1% | . | -6% | -5% | -58% | 1%
CCOc1ccccc1N(CC(=O)NCCSc1ccccc1)S(C)(=O)=O | 1% | -15% | -12% | -12% | 478% | 0%
COc1ccccc1Nc1ncnc2c1c(C)c(C)n2CCCN(C)C | 10% | 4µM* | -8% | 0% | 0% | -2%
COc1ccc(N(CCC#N)C(=O)/C(C#N)=C\c2cccs2)cc1 | 3% | 3% | -4% | 8% | -11% | 0%
O=c1[nH]cnc2c1ncn2[C@@H]1O[C@H](COS(=O)(=O)O)[C@@H](O)[C@H]1O | . | 4% | 9% | . | . | -44%
O=C1CCNCCN1[C@H](CO)c1ccccc1 | 5% | ? | 15% | 0% | ? | .
CCOC(=O)c1c(/N=C/c2ccc(OC)cc2O)sc2c1CCN(C)C2 | 12% | -14% | -6% | 10µM* | 5.2µM* | 2%
N#Cc1cccnc1N1CCC(C(N)=O)CC1 | -5% | 8% | 2% | 31% | 47% | 1%
COc1ccc2c3c(cccc13)N(C)N=C2C | -1% | ? | -14% | 10µM* | 0% | 6%
CCN(CC)c1ccc(/C=N/Nc2nc3ccccc3[nH]2)cc1 | -14% | 13µM* | 12% | 1.9µM* | 2.6µM* | -87%
SMILES | NS1 inh | HCV inhibitor | AMA1-RON2 inh | Pf growth 48h | Pf growth 96h | SARS PLP yeast
Cc1c(C(=O)OC(C)C)sc(NC(=O)c2cnccn2)c1C(=O)OC(C)C | . | -11% | 40% | . | . | .
Cc1ccc(C)c(N2CCN(C(=O)CCC(=O)N3CCOc4ccc(Cl)cc43)CC2)c1 | -17% | 10µM* | -2% | ? | 4.1µM* | -24%
CCOC(=O)CC1(NC(=O)C2CCC(=O)N(Cc3ccccc3F)C2)CCCCC1 (stereo not given) | 1% | -2% | 4% | -2% | -3% | -1%
Cc1ccc(C(=O)NCC(=O)NCCCc2ccccc2)cc1 | 7% | 18% | -13% | 5% | 4% | -13%
O=C(CNC(=O)c1ccc(Cl)cc1)OCCCOC(=O)CNC(=O)c1ccc(Cl)cc1 | -4% | -27% | 1% | 13% | -9% | 10%
COc1cc(NC(=O)c2cccc(S(=O)(=O)N3CCCCC3)c2)cc(OC)c1OC | . | ? | -17% | . | . | 5%
CS(=O)(=O)N1CCC(Oc2ccccc2C(=O)NCCCc2cccnc2)CC1 | -1% | 11% | 6% | -11% | 9.3µM* | 1%
FC(F)(F)COc1nc(N2CCOCC2)nc(N(c2ccccc2)c2ccccc2)n1 | -7% | ? | -9% | 3.3µM* | 24% | -22%
CCOC(=O)c1c(C)cc(C)n2c1nc1ccccc12 | -13% | -18% | 7% | ? | 12µM* | -7%
CC1CCCC(C)N1S(=O)(=O)c1ccc(NC(=O)CCn2cnc3ccccc3c2=O)cc1 (stereo not given) | -4% | 23% | -7% | 13µM* | . | -13%
[O-][n+]1c2ccccc2[n+]([O-])c2cc(O)ccc21 | -3% | -26% | ? | . | 26% | -4%
COc1ccc(NC(=O)CN2CCCCCC2)cc1OC | 7% | -3% | 11% | 13% | 23% | 6%
CCC(C)(C)C1CCC2(CC1)NC(=O)N(CC(=O)NCCOc1ccccc1)C2=O (stereo not given) | . | -4% | -6% | ? | ? | -4%
CCOC(=O)c1c(C)n(C)c2ccc(OCC(O)CN(CC)CC)cc12 (stereo not given) | -3% | ? | -3% | . | 5.9µM* | 1%
Cc1nc2c(=O)n(C)c(=O)n(C)c2nc1Cl | -42% | 14µM* | 9% | 10% | 4% | -34%
COc1cc(/C=N/NC(=O)c2ccccc2O)ccc1OCC(=O)Nc1ccccc1 | -2% | -12% | -3% | ? | -23% | 1%
COc1cc2c(cc1OC)C(=Cc1ccc(N(C)C)cc1)C=C2 | . | 10µM* | 8.9µM* | . | . | .
CCN(CC)S(=O)(=O)c1cccc(NC(=O)c2ccc(SC)cc2OC)c1 | . | 11µM* | -18% | ? | ? | -1%
